hERG WT inh = qHTS for Inhibitors of KCHN2 3.1: Wildtype qHTS; 0.37% of 340,000 active; AID 720551, 2013; Voltage-gated inwardly rectifying potassium channel KCNH2 (Homo sapiens), Q12809; activity change, % at 1.84 µM; U2OS, BacMam KCNH2, thallium flux FluxOr; stronger effect = lower value;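 active means maximum activity change below -70%; inconclusive means maximum activity change between -70% and -50%; inactive means maximum activity change above -50%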; further: on the % scale 0 is the no-effect control and ±100 the full control effect
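U2OS cells were transduced with wild-type KCNH2 virus (2.03 x 10^8 / mL) for 4 h at room temperature, then cultured overnight at 37 C. Thallium flux was read with FluxOr dye. Rate constants were normalized to DMSO controls.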
KCNH2 3.1 inh = qHTS for Inhibitors of KCHN2 3.1: Mutant qHTS; 0.95% of 340,000 active; U2OS KCNH2 3.1, thallium flux FluxOr; stronger effect = lower value; activity change, % (tested at about 1.8 µM);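 active means maximum activity change below -70%; inconclusive means maximum activity change from -70% to -50%; inactive means maximum activity change above -50%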;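 further: thallium influx rate constant from kinetic fluorescence after stimulation buffer; on the % scale 0 is the no-effect control and ±100 the full control effect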
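Virally transduced U2OS (3.1 isoform, 4 h infection in dark at RT) → overnight 37 C → FluxOr + Red40 in HBSS/HEPES, 45 min → stimulation buffer, 2 min kinetic read → rate constant vs DMSO controls.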
TRPV1 ag = HTS Assay for Compounds that Act as Agonists of the Vanilloid Receptor 1; AID 540275, 2011; Transient receptor potential cation channel subfamily V member 1 (Homo sapiens), Q8NER1; 0.19% of 320,000 active; activation, % at 8.33 µM; TRPV1-expressing cells, Fluo-8 calcium influx, agonist mode; in the data active means activation above about 80%; inconclusive means between about 30% and that limit; further: 0% is about no effect
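TRPV1-expressing cells were cultured overnight at 35.5C and loaded with Fluo-8 calcium dye for 40 to 90 min at room temperature. After a 10 s baseline, compound was added and calcium influx was read kinetically for 3 min (ex 480/em 520 nm).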
MBNL1 CUG block = qHTS Assay for Inhibitors of MBNL1-poly(CUG) RNA binding; Muscleblind-like protein 1 (Homo sapiens), Q9NR56; TR-FRET MBNL1-His/biotin-(CUG)12 binding, 665/545 ratio; Potency, µM (doses to about 57.5 µM), for the others: at the highest dose activity change, negative = inhibition, most hits filed as inhibitors; 0.036% of 280,000 active; AID 2675, 2010; active means well fitted inhibition curve with a large enough effect in the signal ratio, with a control signal flat, not every such curve was filed as active; inconclusive means small, poorly fitted or top-dose-only effect, or effect the other way, or a change in a side signal; inactive means no such curve, though single readings can be large or run the other way; the % refers to the signal ratio; further: potency means the concentration at half of the fitted maximal effect; on the % scale 0 is the no-effect control and ±100 the full control effect
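Compounds (final 92 nM to 58 uM) are added to His-tagged MBNL1 and biotin-(CUG)12, then terbium anti-His antibody and streptavidin-XL665 (5 nM final). After 60 min at room temperature, the 665/545 nm ratio is read.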
TRPV1 PAM = HTS Assay for Compounds that Act as Potentiators of the Vanilloid Receptor 1; 0.02% of 320,000 active; TRPV1-expressing cells, Fluo-8 calcium influx, capsaicin EC20 potentiation; Transient receptor potential cation channel subfamily V member 1 (Homo sapiens), Q8NER1; potentiation, % at 8.33 µM; AID 540277, 2011; in the data active means potentiation above about 80%; inconclusive means between about 30% and that limit; further: 0% is about no effect
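Fluo-8 calcium influx in TRPV1-expressing cells, kinetic read (ex 480/em 520 nm). Compound added and read 3 min for agonist activity, followed by capsaicin at EC20 final and 2 min further read for enhancement.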
An asterisk follows results filed as active; i = inactive; u = inconclusive; x = no result shown. An excerpt weighted towards active compounds, which were near 1.3% of everything screened.

SMILES	hERG WT inh	KCNH2 3.1 inh	TRPV1 ag	MBNL1 CUG block	TRPV1 PAM
CC[C@]1(C(=O)OC)[C@H]2C(=O)N(C)C(=O)[C@H]2[C@H]2CN=C(SCC3CC3)N21	0	0	x	x	x
CC(OC(=O)Cc1cccc(C(F)(F)F)c1)C(=O)Nc1ccc(Cl)cn1 (configuration not stated)	8	x	23	0%	-10
CCN(CC)c1ccc(S(=O)(=O)N2CCOCC2)cc1NC(=O)c1cc(=O)c2ccccc2o1	0	-74*	1	-5%	1
CC(=O)c1cc(CN2CCC(N3CCC(C(=O)NC(C)C)CC3)CC2)cs1	-7	-23	-2	-5%	4
CCOc1ccc(OCc2ccc(C(=O)N/N=C(\C)c3ccccn3)cc2)cc1	-72*	-12	6	-1%	1
CN(C[C@H](Cc1ccccc1)N(CCN(CCc1ccccc1)N=O)N=O)N=O	19	-200*	3	-8%	14
COCCCNC(=O)Cn1cc(/C=C(\C#N)C(=O)NC2CC2)c2ccccc21	-11	2	0	u	-5
Nc1nc(-c2ccccc2Cl)cs1	4	-71*	x	x	x
COc1ccc([C@H]2[C@@H](C#N)[C@H](C#N)N3CCCN23)cc1	1	-98*	-4	-1%	11
O=C(Nc1ccc(N2CCN(C(=O)c3ccccc3)CC2)cc1)c1ccc(Br)o1	1	-11	16	0%	-13
O=C(Nc1ccc2c(c1)Cc1ccccc1-2)c1ccncc1	-9	-12	81*	-2%	-12
Cn1c(SC(C(=O)Nc2ccc(F)cc2)c2ccccc2)nc2ccccc21 (configuration not stated)	-9	-82*	85*	u	-4
COc1ccc(-c2[nH]ncc2CNCc2cc(C)n(C)n2)c(F)c1	0	1	0	-6%	u
COc1ccc(CCN(C)C(=O)CSc2ncnc3sccc23)cc1OC	-9	1	4	0%	-7
CCOC(=O)C1(CCOc2ccccc2)CCN(Cc2ccc(OCCO)cc2)CC1	-77*	-110*	6	-8%	-8
O=C(Cc1ccc(Br)cc1)OCC(=O)c1ccc[nH]1	-8	-4	x	x	x
OCCN1C2=NCCCN2c2ccccc21	-1	-10	-3	1%	1
Cc1ccc(NC(=O)CSc2nc(=O)n(CCN(C)C)c3c2CCCC3)cc1Cl	8	-1	-2	x	0
CCc1ccc(C(=O)c2cnc3ccc(OC)cc3c2N2CCN(CC)CC2)cc1	5	-20	u	28%	-28
COc1c2c(c(OC)c3ccccc13)[C@@]1(OC2)O[C@H](CCO)C[C@H](O)[C@H]1O	4	0	x	x	x
COC(=O)[C@H](Cc1ccccc1)NC(=O)N1CCCCCC1	x	-1	-2	-7%	-1
COc1ccccc1C(=O)NCC(=O)OCC(=O)c1ccc2c(c1)-c1ccccc1C2	-1	15	-3	128%	12
CCN1CCN(C(CNS(=O)(=O)c2cccs2)c2cccnc2)CC1 (configuration not stated)	16	-462*	0	5%	7
COC(=O)[C@H](CC(C)C)NC(=O)N1CCCCC1	0	-126*	-1	0%	-14
COc1ccc(OC)c(NC(=O)CN2CCC(NC(=O)c3ccccc3C)CC2)c1	-3	8	-2	-8%	28
SMILES	hERG WT inh	KCNH2 3.1 inh	TRPV1 ag	MBNL1 CUG block	TRPV1 PAM
C=CC[n+]1ccc(/C=C2\C=Cc3cc(C)ccc3N2CC)c2ccccc21	0	-115*	-1	u	-8
CC(Nc1cc(C)cc(C)c1)=[N+](C)CCNS(=O)(=O)c1ccc(Cl)cc1	15	-95*	3	1%	9
CCc1ccc2c(CN3CCN(S(=O)(=O)c4ccccc4F)CC3)cc(=O)oc2c1	-14	-75*	x	x	x
O=C(Cc1ccc(F)cc1)N[C@@H]1c2ccccc2CC[C@H]1OCc1ccccc1	0	-8	x	x	x
CCOc1ccc(S(=O)(=O)N2CCC(C(=O)OC(C)C(=O)NC3CCCCC3C)CC2)cc1 (configuration not stated)	-203*	-144*	1	x	-5
Cc1ccc(OCc2cc(C(=O)N(C)Cc3cnc4ccccn34)no2)cc1C	1	-3	-1	1%	-10
COc1ccc(/C=C(/NC(=O)c2ccco2)C(=O)N2CCCCC2)cc1	-2	2	0	12%	-1
CCc1nc(Nc2cccc(OC)c2)c2oc3ccccc3c2n1	-10	12	81*	u	0
COc1ccc(C(=O)Oc2cc3c4c(c2)C(C)=CC(C)(C)N4C(=O)C3=O)cc1OC	16	-72*	-1	-5%	-4
COc1ccc(CN2CCN(Cc3ccc(C)cc3)CC2)c(OC)c1	8	-5	8	-6%	-35
COc1ccc(C(=O)C(C)[n+]2ccc(C)c3ccccc32)cc1[N+](=O)[O-] (configuration not stated)	-140*	-6	8	u	1
CC1(C)S[C@@H]2[C@H](NC(=O)C(NC(=O)N3CCNC3=O)c3ccccc3)C(=O)N2[C@H]1C(=O)O (some centres not stated)	-3	-1	-2	-4%	-12
COc1ccccc1N1CCN(C(=O)CSc2nc3ccccc3o2)CC1	-4	-15	28	-1%	7
CCN(CCn1cccn1)C(=O)CCc1nnc(C2(c3ccc(Cl)cc3)CCC2)o1	-137*	-194*	1	-4%	-10
Cc1cc2nc(C)c3c(n2n1)CCC3	-8	12	-3	-1%	-2
Cc1ccc(Nc2nc(N)nc(CN3CCN(Cc4ccc5c(c4)OCO5)CC3)n2)cc1C	u	-104*	-2	-11%	16
